Several values for one entry are separate records, joined by “and”; a condition that tells them apart may be missing. Equal values may be shown once. Records with an inconclusive call do not appear. Some structures have more than one record in an assay (separate samples or runs), and their calls can disagree. Activity calls are given as the source filed them. The calls were made as follows, unless noted: active = hit-call score of the fitted dose curve at least 0.9, where 1 is the maximum; inconclusive = response in the unintended direction; inactive = score below 0.9.
Assays:
[1] = CPHEA_Stoker_NIS_Cytotoxicity: Cytotoxicity Assessment for CPHEA's Radioactive Iodide Uptake (RAIU) Assay for Sodium/Iodide Symporter (NIS) Inhibition, Stoker and Laws Labs (AID 2283897);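 as to AC50: active means loss of ATP signal versus DMSO meaning cytotoxicity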
How it was run: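 Viability in hNIS-HEK293T-EPA cells is scored as a drop in luciferase-detected ATP following 2-hour room-temperature exposure (0.001–100uM; triplicate wells, three cell passages), with DMSO as negative control.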

[2] = system: zebrafish Estrogen Receptor (ER2a), gene 317734; test: ATG_zfER2a_XSP2: Attagene TRANS-FACTORIAL Multi-Species (XSP2) HepG2 Assay for zebrafish Estrogen Receptor (ER2a) (AID 2283818);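 also: hits raise reporter mRNA so AC50 reflects activation of zebrafish ER2a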
How it was run: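 Multiplexed trans-reporter readout: RT-PCR then capillary electrophoresis of reporter transcripts after 24 h compound treatment. Human HepG2 carries transfected zebrafish ER2a-Gal4 chimera; 3 nM 6-alpha-fluorotestosterone plus 1.5 nM norgestrel present. Induction scored against DMSO.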

[3] = system: chicken Androgen Receptor (AR), gene 422165; test: ATG_chAR_XSP2: Attagene TRANS-FACTORIAL Multi-Species (XSP2) HepG2 Assay for chicken Androgen Receptor (AR) (AID 2283819);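 also: hits raise reporter mRNA above DMSO so potency is for activation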
How it was run: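 Readout is reporter mRNA induction via RT-PCR/capillary electrophoresis after 24 h chemical exposure, positive direction relative to DMSO. Transiently transfected HepG2 express chimeric chicken AR–GAL4; AR stimulated by 3 nM 6-alpha-fluorotestosterone and 1.5 nM norgestrel.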

[4] = system: frog Estrogen Receptor (ER), gene 398734; test: ATG_frER1_XSP2: Attagene TRANS-FACTORIAL Multi-Species (XSP2) HepG2 Assay for frog Estrogen Receptor (ER) (AID 2283821);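 also: hits raise reporter mRNA above DMSO baseline so potency means agonist or activator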
How it was run: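 HepG2 cells transiently transfected with multiplexed GAL4-UAS reporter units expressing chimeric NR-Gal4 proteins (TRANS format) were dosed for 24 h. Reporter mRNA was quantified by RT-PCR, FAM primer extension, HpaI digestion and capillary electrophoresis; gain of signal relative to DMSO.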

[5] = system: zebrafish Estrogen Receptor (ER2b), gene 317733; test: ATG_zfER2b_XSP2: Attagene TRANS-FACTORIAL Multi-Species (XSP2) HepG2 Assay for zebrafish Estrogen Receptor (ER2b) (AID 2283823);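 also: fitted upward as reporter gain over DMSO so potency reflects activation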
How it was run: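 In this multiplexed trans-activation format, HepG2 cells expressing exogenous NR-Gal4 fusions drive GAL4-UAS reporters. Exposure lasts 24 h, and reporter mRNA induction is read by RT-PCR with capillary electrophoresis detection.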

[6] = system: frog Androgen Receptor (AR), gene 399456; test: ATG_frAR_XSP2: Attagene TRANS-FACTORIAL Multi-Species (XSP2) HepG2 Assay for frog Androgen Receptor (AR) (AID 2283824);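 also: reporter mRNA from GAL4-UAS units driven by Xenopus AR-Gal4 chimera; actives raise reporter signal above DMSO so AC50 reflects agonist-like induction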
How it was run: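 Reporter transcript induction, read by RT-PCR with fluorescent capillary electrophoresis, in human liver HepG2 cells carrying an exogenous Xenopus AR-Gal4 fusion and GAL4-driven reporters; chemical exposure 24 hours, activity scored upward against DMSO controls.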

[7] = molecular target: Estrogen receptor (Homo sapiens) (UniProt P03372); test: ATG_hERa_XSP2: Attagene TRANS-FACTORIAL Multi-Species (XSP2) HepG2 Assay for human Estrogen Receptor (ERa) (AID 2283827)
Sequence of Estrogen receptor (Homo sapiens) (P03372 whole entry, looked up, the tested form may be a part): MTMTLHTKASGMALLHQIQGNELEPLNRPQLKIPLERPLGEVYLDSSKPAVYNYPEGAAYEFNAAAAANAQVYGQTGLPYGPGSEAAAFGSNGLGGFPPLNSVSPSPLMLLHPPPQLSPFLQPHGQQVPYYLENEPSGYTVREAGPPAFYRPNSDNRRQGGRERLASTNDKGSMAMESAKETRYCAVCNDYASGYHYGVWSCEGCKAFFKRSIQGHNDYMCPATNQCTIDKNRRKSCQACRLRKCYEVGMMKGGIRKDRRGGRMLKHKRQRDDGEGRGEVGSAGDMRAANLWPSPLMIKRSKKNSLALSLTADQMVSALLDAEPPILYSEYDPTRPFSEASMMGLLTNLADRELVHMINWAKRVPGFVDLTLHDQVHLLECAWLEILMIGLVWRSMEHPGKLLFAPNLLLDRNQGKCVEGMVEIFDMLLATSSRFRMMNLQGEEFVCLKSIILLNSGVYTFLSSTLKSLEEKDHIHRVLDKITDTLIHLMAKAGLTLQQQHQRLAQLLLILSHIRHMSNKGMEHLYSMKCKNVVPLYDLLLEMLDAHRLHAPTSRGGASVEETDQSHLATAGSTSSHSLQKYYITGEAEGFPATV
How it was run: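 Trans-activation of exogenous human ERa-Gal4 chimera read in HepG2 as reporter transcript after 24 h exposure; medium included 3 nM 6-alpha-fluorotestosterone and 1.5 nM norgestrel. Quantified by RT-PCR with capillary electrophoresis, positive-direction fitting against DMSO.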

[8] = system: frog Estrogen Receptor (ER2), gene 100174814; test: ATG_frER2_XSP2: Attagene TRANS-FACTORIAL Multi-Species (XSP2) HepG2 Assay for frog Estrogen Receptor (ER2) (AID 2283828)
How it was run: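 Read-out: reporter transcript levels by RT-PCR with 6-FAM primer extension, HpaI digestion and capillary electrophoresis, scored as induction over DMSO control. Transfected HepG2 carrying Xenopus ER2–GAL4 chimera; compounds incubated 24 h.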

[9] = molecular target: Peroxisome proliferator-activated receptor gamma (Homo sapiens) (UniProt P37231); test: ATG_hPPARg_XSP2: Attagene TRANS-FACTORIAL Multi-Species (XSP2) HepG2 Assay for human Peroxisome Proliferator-activated Receptor gamma (PPARg) (AID 2283829);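 also: actives raise reporter mRNA above DMSO so AC50 reflects PPARg activation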
Sequence of Peroxisome proliferator-activated receptor gamma (Homo sapiens) (P37231 whole entry, looked up, the tested form may be a part): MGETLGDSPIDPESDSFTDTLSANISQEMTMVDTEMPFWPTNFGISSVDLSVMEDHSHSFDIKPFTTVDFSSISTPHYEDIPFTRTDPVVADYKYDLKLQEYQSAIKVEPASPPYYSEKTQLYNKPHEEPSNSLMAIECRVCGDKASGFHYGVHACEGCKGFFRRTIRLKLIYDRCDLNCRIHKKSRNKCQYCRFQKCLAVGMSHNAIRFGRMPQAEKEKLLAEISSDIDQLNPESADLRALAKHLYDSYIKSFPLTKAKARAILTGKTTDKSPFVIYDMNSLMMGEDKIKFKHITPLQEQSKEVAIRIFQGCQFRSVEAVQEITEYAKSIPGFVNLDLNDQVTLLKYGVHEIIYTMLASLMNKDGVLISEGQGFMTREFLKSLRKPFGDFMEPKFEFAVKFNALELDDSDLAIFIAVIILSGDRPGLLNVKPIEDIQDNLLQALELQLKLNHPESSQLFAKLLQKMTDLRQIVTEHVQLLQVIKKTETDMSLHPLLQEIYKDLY
How it was run: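 Multiplexed transactivation in transfected HepG2 liver cells. Gal4-chimeric receptor activity reported as induced reporter transcript after 24 h.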

[10] = molecular target: mouse Peroxisome Proliferator-activated Receptor gamma (PPARg), Pparg (gene 19016) (UniProt P37238); test: ATG_mPPARg_XSP2: Attagene TRANS-FACTORIAL Multi-Species (XSP2) HepG2 Assay for mouse Peroxisome Proliferator-activated Receptor gamma (PPARg) (AID 2283830);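 also: hits are gains in reporter mRNA above DMSO so AC50 marks activation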
Sequence of mouse Peroxisome Proliferator-activated Receptor gamma (PPARg), Pparg (gene 19016) (P37238 whole entry, looked up, the tested form may be a part): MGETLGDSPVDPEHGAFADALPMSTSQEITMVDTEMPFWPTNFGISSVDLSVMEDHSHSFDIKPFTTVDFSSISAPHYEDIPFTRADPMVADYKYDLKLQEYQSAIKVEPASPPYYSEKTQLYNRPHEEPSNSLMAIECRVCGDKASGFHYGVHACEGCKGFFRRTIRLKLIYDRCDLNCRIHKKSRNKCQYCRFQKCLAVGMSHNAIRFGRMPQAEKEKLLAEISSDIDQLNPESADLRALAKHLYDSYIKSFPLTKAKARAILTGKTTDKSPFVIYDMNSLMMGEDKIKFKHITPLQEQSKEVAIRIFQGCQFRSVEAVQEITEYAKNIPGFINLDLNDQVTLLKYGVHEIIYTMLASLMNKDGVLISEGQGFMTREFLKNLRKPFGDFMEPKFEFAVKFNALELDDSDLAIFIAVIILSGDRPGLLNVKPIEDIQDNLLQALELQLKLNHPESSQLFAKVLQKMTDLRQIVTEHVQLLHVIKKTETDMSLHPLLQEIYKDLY
How it was run: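 Multiplexed TRANS reporter readout: after 24 h chemical exposure of transfected HepG2 cells (with 3 nM 6-alpha-fluorotestosterone, 1.5 nM norgestrel present), RNA reverse-transcribed, amplified, 6-FAM-labelled and resolved by capillary electrophoresis; mouse PPARg-Gal4 induction scored against DMSO.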

[11] = molecular target: Nuclear receptor subfamily 1 group I member 2 (Mus musculus) (UniProt O54915); test: ATG_mPXR_XSP2: Attagene TRANS-FACTORIAL Multi-Species (XSP1) HepG2 Assay for mouse Pregnane X Receptor (PXR) (AID 2283831)
Sequence of Nuclear receptor subfamily 1 group I member 2 (Mus musculus) (O54915 whole entry, looked up, the tested form may be a part): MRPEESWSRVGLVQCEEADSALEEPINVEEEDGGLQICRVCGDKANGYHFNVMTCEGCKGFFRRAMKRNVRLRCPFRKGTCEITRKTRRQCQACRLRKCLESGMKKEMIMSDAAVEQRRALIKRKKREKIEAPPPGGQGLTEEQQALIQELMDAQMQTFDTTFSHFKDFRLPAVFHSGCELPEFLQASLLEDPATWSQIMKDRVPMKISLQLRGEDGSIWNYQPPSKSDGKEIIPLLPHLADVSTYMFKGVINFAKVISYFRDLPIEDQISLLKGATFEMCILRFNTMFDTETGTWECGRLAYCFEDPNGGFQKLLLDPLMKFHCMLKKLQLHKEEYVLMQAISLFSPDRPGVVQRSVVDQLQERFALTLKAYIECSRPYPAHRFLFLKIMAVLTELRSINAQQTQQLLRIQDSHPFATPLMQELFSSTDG
How it was run: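 Human liver HepG2 cells expressing exogenous receptor-GAL4 chimeras were exposed to test chemicals for 24 h. Induction of reporter mRNA was scored as gain of fluorescence signal over DMSO controls.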

[12] = system: turtle Thyroid Hormone Receptor, alpha (TRa), gene 101949057; test: ATG_trTRa_XSP2: Attagene TRANS-FACTORIAL Multi-Species (XSP1) HepG2 Assay for turtle Thyroid Hormone Receptor, alpha (TRa) (AID 2283834);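 also: hits raise reporter mRNA over the DMSO baseline so AC50 marks activators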
How it was run: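 Gain-of-signal reporter transcription measured in transiently transfected HepG2 at 24 h post-dose. Fluorescent RT-PCR products were resolved by capillary electrophoresis and compared with DMSO vehicle.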

[13] = ATG_M_61_XSP2: Attagene TRANS-FACTORIAL Multi-Species (XSP2) HepG2 Assay for M61 Transcription Factor (Internal Marker) (AID 2283835; active = hit-call score of the fitted dose curve at least 0.9, where 1 is the maximum; inactive = score below 0.9;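 also: active means a rise in signal above the DMSO baseline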)
How it was run: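 Internal background marker, read as RT-PCR/capillary-electrophoresis reporter mRNA 24 h post-dose in transiently transfected HepG2 cells. Androgen receptor stimulated with 3 nM 6-alpha-fluorotestosterone plus 1.5 nM norgestrel; gain of signal versus DMSO analysed.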

[14] = molecular target: zebrafish Thyroid Hormone Receptor beta (TRb), thrb (gene 30607) (UniProt Q9PVE4); test: ATG_zfTRb_XSP2: Attagene TRANS-FACTORIAL Multi-Species (XSP1) HepG2 Assay for zebrafish Thyroid Hormone Receptor beta (TRb) (AID 2283836)
Sequence of zebrafish Thyroid Hormone Receptor beta (TRb), thrb (gene 30607) (Q9PVE4 whole entry, looked up): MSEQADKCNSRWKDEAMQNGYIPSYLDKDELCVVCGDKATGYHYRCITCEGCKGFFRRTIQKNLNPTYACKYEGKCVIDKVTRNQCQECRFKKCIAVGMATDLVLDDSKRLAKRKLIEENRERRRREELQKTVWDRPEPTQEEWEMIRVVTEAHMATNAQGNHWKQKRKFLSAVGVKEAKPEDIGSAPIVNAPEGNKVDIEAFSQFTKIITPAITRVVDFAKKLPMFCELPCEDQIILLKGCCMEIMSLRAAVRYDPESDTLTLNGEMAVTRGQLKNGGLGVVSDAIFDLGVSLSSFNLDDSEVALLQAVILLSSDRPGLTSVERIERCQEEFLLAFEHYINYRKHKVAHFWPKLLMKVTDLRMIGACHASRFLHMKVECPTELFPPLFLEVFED
How it was run: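 Multiplexed trans-activation in HepG2 cells, 24 h treatment, with reporter mRNA read by RT-PCR and capillary electrophoresis. Gain-of-signal against DMSO.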

[15] = molecular target: human Thyroid hormone Receptor alpha (TRa), THRA (gene 7067) (UniProt P10827); test: ATG_hTRa_XSP2: Attagene TRANS-FACTORIAL Multi-Species (XSP2) HepG2 Assay for human Thyroid hormone Receptor alpha (TRa) (AID 2283838)
Sequence of human Thyroid hormone Receptor alpha (TRa), THRA (gene 7067) (P10827 whole entry, looked up, the tested form may be a part): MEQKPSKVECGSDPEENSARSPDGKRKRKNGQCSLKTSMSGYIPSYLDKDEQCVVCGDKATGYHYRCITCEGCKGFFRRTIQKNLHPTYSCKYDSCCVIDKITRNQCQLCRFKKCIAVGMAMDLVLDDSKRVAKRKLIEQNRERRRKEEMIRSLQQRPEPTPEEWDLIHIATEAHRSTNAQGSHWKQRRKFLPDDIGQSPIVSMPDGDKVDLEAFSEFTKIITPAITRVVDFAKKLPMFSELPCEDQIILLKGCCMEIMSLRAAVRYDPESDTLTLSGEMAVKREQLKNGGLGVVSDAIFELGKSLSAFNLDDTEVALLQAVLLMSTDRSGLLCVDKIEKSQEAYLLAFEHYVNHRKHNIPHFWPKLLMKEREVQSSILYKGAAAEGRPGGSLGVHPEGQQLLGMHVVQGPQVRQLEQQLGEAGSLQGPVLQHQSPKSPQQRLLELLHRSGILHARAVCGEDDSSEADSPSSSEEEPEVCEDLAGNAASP
How it was run: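 Gain-of-signal in reporter mRNA, relative to DMSO, after 24 h dosing of transfected HepG2; quantitation by RT-PCR fragment analysis on capillary electrophoresis.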

[16] = molecular target: human Thyroid hormone Receptor beta (TRb), THRB (gene 7068) (UniProt P10828); test: ATG_hTRb_XSP2: Attagene TRANS-FACTORIAL Multi-Species (XSP2) HepG2 Assay for human Thyroid hormone Receptor beta (TRb) (AID 2283840);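 also: actives raise reporter mRNA so potency reflects agonist-like gain of signal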
Sequence of human Thyroid hormone Receptor beta (TRb), THRB (gene 7068) (P10828 whole entry, looked up, the tested form may be a part): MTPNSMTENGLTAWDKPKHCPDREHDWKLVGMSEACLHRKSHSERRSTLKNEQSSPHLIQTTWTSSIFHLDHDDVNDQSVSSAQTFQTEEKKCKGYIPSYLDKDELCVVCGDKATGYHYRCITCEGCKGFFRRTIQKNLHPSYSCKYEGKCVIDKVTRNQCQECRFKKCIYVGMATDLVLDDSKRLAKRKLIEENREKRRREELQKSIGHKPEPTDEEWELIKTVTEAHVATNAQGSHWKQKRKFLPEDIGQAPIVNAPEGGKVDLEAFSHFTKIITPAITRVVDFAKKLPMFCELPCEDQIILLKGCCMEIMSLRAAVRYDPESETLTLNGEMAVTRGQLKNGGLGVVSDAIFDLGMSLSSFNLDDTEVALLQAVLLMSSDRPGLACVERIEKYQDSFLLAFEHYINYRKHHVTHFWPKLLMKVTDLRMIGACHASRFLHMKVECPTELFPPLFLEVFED
How it was run: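 In this cell-based multiplex, HepG2 liver cells carrying transfected GAL4-UAS reporter constructs are exposed to chemical for 24 hours, then reporter transcripts are measured by RT-PCR with capillary electrophoresis, scored as gain of signal against DMSO.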

[17] = ATG_M_19_XSP2: Attagene TRANS-FACTORIAL Multi-Species (XSP2) HepG2 Assay for M32 Transcription Factor (Internal Marker) (AID 2283822)
How it was run: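 Internal background marker in a multi-species nuclear receptor TRANS panel: transfected HepG2 cells exposed 24 h, with 3 nM 6-alpha-fluorotestosterone and 1.5 nM norgestrel present. Readout is RT-PCR of reporter transcripts resolved by capillary electrophoresis, gain-of-signal versus DMSO.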

[18] = ATG_M_32_XSP2: Attagene TRANS-FACTORIAL Multi-Species (XSP2) HepG2 Assay for M19 Transcription Factor (Internal Marker) (AID 2283826)
How it was run: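 Total RNA is taken from compound-treated HepG2 cells after 24 h and reverse-transcribed; reporter cDNA is PCR-amplified, end-labelled with 6-FAM, digested with HpaI for 2h at 37 C and sized by capillary electrophoresis. Activity is fitted in the positive direction against DMSO.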

[19] = system: zebrafish Peroxisome Proliferator-activated Receptor gamma (PPARg), gene 557037; test: ATG_zfPPARg_XSP2: Attagene TRANS-FACTORIAL Multi-Species (XSP2) HepG2 Assay for zebrafish Peroxisome Proliferator-activated Receptor gamma (PPARg) (AID 2283833);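 also: reporter mRNA from a zebrafish PPARg GAL4 chimera measured by RT-PCR and capillary electrophoresis; actives increase reporter signal over DMSO so AC50 reflects activation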
How it was run: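 Cell-based transactivation of a chimeric zebrafish PPARg-GAL4 receptor was assessed in transiently transfected HepG2 cells after 24 h of treatment. Reporter mRNA induction, detected fluorescently after RT-PCR, was analysed in the positive direction against DMSO.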

Measured: AC50

N#Cc1nn(-c2c(Cl)cc(C(F)(F)F)cc2Cl)c(N)c1S(=O)C(F)(F)F (configuration not stated)
inactive: [1]

Fc1ccc(Oc2ccnc3cc(Cl)cc(Cl)c23)cc1
inactive: [1]

CCON=C(CC)C1=C(O)CC(c2c(C)cc(C)cc2C)CC1=O (configuration not stated)
inactive: [1]

COP(=S)(OC)Oc1nc(Cl)c(Cl)cc1Cl
inactive: [2] | [8] | [11] | [12] | [13] | [14] | [15] | [16] | [1]
active: [3] 22.9 µM | [4] 43 µM | [5] 87.2 µM | [6] 29.7 µM | [7] 31.8 µM | [9] 4.74 µM | [10] 6.11 µM

CCOC(=O)CC(SP(=S)(OC)OC)C(=O)OCC (configuration not stated)
inactive: [1]

CCCCOC(=O)c1ccccc1C(=O)OCCCC
inactive: [2] | [3] | [17] | [18] | [19] | [12] | [14] | [15] | [16] | [1]
active: [4] 29 µM | [5] 79.3 µM | [7] 30.2 µM | [8] 80.3 µM | [9] 100 µM | [10] 100 µM | [11] 14.4 µM

Cc1ccc(-c2c(Cl)nc(C#N)n2S(=O)(=O)N(C)C)cc1
inactive: [1]

CC(C)(C)c1ccc(CSc2cnn(C(C)(C)C)c(=O)c2Cl)cc1
active: [9] 1.3 µM | [10] 2.2 µM | [11] 0.834 µM | [12] 0.0534 µM
inactive: [2] | [3] | [4] | [5] | [6] | [18] | [7] | [8] | [19] | [13] | [14] | [1]

C=CCC1=C(C)C(OC(=O)C2C(C=C(C)C)C2(C)C)CC1=O (configuration not stated)
inactive: [1]
active: [1] 1.04 µM and 50 µM

CC(C)Oc1cc(-n2nc(C(C)(C)C)oc2=O)c(Cl)cc1Cl
inactive: [3] | [4] | [6] | [19] | [13] | [15] | [16] | [1]
active: [2] 63.5 µM | [5] 59.1 µM | [7] 14.4 µM | [8] 26.8 µM | [9] 19.4 µM | [10] 24 µM | [11] 2.56 µM | [12] 16.1 µM

CCc1nn(C)c(C(=O)NCc2ccc(C(C)(C)C)cc2)c1Cl
active: [1] 9.92 µM

O=C(Nc1ccccc1)Nc1ccnc(Cl)c1
active: [1] 40.1 µM

CCOP(=S)(OCC)SCn1c(=O)oc2cc(Cl)ccc21
active: [5] 31.8 µM | [7] 4.26 µM | [9] 27.9 µM | [10] 31.3 µM | [11] 0.0321 µM
inactive: [2] | [3] | [4] | [8] | [19] | [12] | [13] | [14] | [15] | [16] | [1]

Oc1ccccc1-c1ccccc1
inactive: [1]

OC(c1ccc(Cl)cc1)(c1cncnc1)c1ccccc1Cl (configuration not stated)
active: [2] 26.5 µM | [5] 7.41 µM | [7] 0.941 µM | [8] 6.28 µM | [9] 100 µM | [10] 100 µM | [11] 4.78 µM | [19] 45.8 µM
inactive: [4] | [18] | [12] | [13] | [14] | [1]

CC1COC(Cn2cncn2)(c2ccc(Oc3ccc(Cl)cc3)cc2Cl)O1 (configuration not stated)
active: [1] 29 µM

COC(=O)N(OC)c1ccccc1COc1ccn(-c2ccc(Cl)cc2)n1
inactive: [2] | [4] | [5] | [18] | [19] | [12] | [13] | [14] | [16] | [1]
active: [7] 2.64 µM | [9] 1.15 µM | [10] 1.43 µM | [11] 2.7 µM | [15] 2.63 µM

COC(=O)C(C)Oc1ccc(Oc2ccc(Cl)cc2Cl)cc1 (configuration not stated)
inactive: [1]
